# Data published in PubChem BioAssay (EPA / NIEHS).
# Several values for one entry are separate records, joined by “and”; a condition that tells them apart may be missing. Equal entries are not always repeated. Records with an inconclusive call do not appear. A structure can be active in one record and inactive in another. Activity calls are given as the source filed them. The calls were made as follows: active = hit-call score of the fitted dose curve at least 0.9, where 1 is the maximum; inconclusive = response in the unintended direction; inactive = score below 0.9.
# Biological target: rat Peripheral-type Benzodiazepine Receptor (PBR), Tspo (gene 24230) (UniProt P16257)
# Assay: NVS_MP_rPBR: NovaScreen (NVS) Membrane Protein Assay for rat Peripheral-type Benzodiazepine Receptor (PBR) (AID 2283335)
# Description: NVS_MP_rPBR is a biochemical, single-readout assay that uses extracted gene-proteins from Rat kidney membranes in a tissue-based cell-free assay. Measurements were taken 1 hour after chemical dosing in a 48-well plate.NVS_MP_rPBR is one of one assay component(s) measured or calculated from the NVS_MP_rPBR assay. It is designed to make measurements of radioligand binding, a form of binding reporter, as detected with scintillation counting signals by Filter-based radiodetection technology.Data from the assay component NVS_MP_rPBR was analyzed into 1 assay endpoint. This assay endpoint, NVS_MP_rPBR, was analyzed in the positive analysis fitting direction relative to DMSO as the negative control and baseline of activity. Using a type of binding reporter, loss-of-signal activity can be used to understand changes in the binding as they relate to the gene Tspo. Furthermore, this assay endpoint can be referred to as a primary readout, because the performed assay has only produced 1 assay endpoint. To generalize the intended target to other relatable targets, this assay endpoint is annotated to the transporter intended target family, where the subfamily is cholesterol transporter.
# Binding assays used specific radioligands (tritiated, iodinated) with non-radioactive competitive displacement ligands in agonist or antagonist protocols (as indicated) and various reference compounds and inhibitors to titrate specific binding to receptors and transporters. Most enzyme assays (CYPs, kinases, phosphatases, proteases, HDACs) used recombinant protein and specific substrates (fluorescence mostly, some colorimetric and radioactive) and inhibitors, followed by a biochemical separation of substrate and product. All assays for the biochemical HTS were initially run in duplicate at a single concentration (10 uM for CYP450 assays and 25 uM for all others). […] Each assay was run with positive and negative controls, and concurrent controls on every plate. The follow-up (secondary) screen tested active chemical-pairs in concentration series, as well as a few additional assays not tested in the primary screen, some selected negative inactives, and several cases re-run in the concentration series for confirmatory purposes.
# rat Peripheral-type Benzodiazepine Receptor (PBR), Tspo (gene 24230), sequence (P16257 whole entry, looked up): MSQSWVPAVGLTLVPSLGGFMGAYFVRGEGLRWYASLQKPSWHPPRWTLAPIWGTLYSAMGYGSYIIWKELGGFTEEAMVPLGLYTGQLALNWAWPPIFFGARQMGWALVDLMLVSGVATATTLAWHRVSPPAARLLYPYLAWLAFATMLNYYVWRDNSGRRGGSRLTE
Structure (SMILES),AC50,outcome
Nc1ccc(N)c([N+](=O)[O-])c1,1.02 µM (active),inactive
COc1cc(OC)c2ccc(=O)oc2c1,0.157 µM (active),
CCCCCCOc1ccc(O)cc1,6.49 µM (active),
NC(=O)c1c(Cl)cccc1Cl,,inactive
C#C[C@]1(O)CC[C@H]2[C@@H]3CCc4cc(O)ccc4[C@H]3CC[C@@]21C,4.59 µM (active),inactive
O=C(c1ccc(OCCN2CCCCC2)cc1)c1c(-c2ccc(O)cc2)sc2cc(O)ccc12,6.31 µM (active),
CCc1cccc(O)c1,,inactive
O=C1OC2(c3ccc(O)cc3Oc3cc(O)ccc32)c2ccccc21,15.1 µM (active),
CC1(C)[C@H](C=C(Cl)Cl)[C@H]1C(=O)OCc1cccc(Oc2ccccc2)c1,,inactive
CCCCCC1C(=O)CCC1CC(=O)OC (configuration not stated),11.6 µM (active) and 25 µM (active),
